Assay outcomes (PubChem)
Shown are actives, neighbours in structure and some others; about 1.2% of the full set was active somewhere.
Giardia FBPA inh: blocks Giardia fructose-bisphosphate aldolase activity | 290,000 compounds, 0.71% hits | purified Giardia FBPA | Potency, µM (series often up to 59.6 µM), without a hit: at the highest dose activity, negative = inhibition, usual class: inhibitors; also: potency is read from the fitted curve at half-maximal effect; % is scaled to controls: 0 for no effect and ±100 for the full control effect; nearly all actives have a fitted effect of over 55% in size
Target sequence (A8B2U2 whole entry, looked up): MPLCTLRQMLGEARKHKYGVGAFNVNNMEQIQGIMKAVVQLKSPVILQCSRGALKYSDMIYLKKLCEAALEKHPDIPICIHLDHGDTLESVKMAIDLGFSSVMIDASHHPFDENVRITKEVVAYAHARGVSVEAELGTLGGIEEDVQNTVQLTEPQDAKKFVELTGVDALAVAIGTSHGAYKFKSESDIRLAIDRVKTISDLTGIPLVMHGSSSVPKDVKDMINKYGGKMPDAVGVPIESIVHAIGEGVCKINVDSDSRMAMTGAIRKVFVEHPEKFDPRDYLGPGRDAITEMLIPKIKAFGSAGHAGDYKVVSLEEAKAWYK
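40 nM FBPA preincubated 10 min at RT with compound (up to 57.5 uM final), then substrate plus GAPDH/TPI/NAD/arsenate coupling and diaphorase/resazurin added. Fluorescence read after 20 min at RT, 525/598 nm.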
LmPK inhibitor: blocks Leishmania mexicana pyruvate kinase activity | AID 1721 | Q27686 | Potency, µM (doses to about 57.5 µM), for inactives: at the highest dose activity change, negative = inhibition, usual class: inhibitors | 290,000 compounds, 0.37% hits | purified LmPK, Kinase-Glo ATP luminescence, 1 h; also: potency is read from the fitted curve at half-maximal effect; % is scaled to controls: 0 for no effect and ±100 for the full control effect
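Pyruvate kinase activity monitored as ATP production (luciferase luminescence). Conditions: 0.1 nM enzyme, 0.5 mM PEP, 0.1 mM ADP, 1 h, RT; normalized against uninhibited and no-enzyme wells.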
NS1 inh: inhibitors of influenza NS1 protein function; 270,000 compounds, 0.4% hits; AID 2326; Potency, µM (highest dose often 46.1 µM), without a hit: at the top dose activity, positive = more growth; calls by dose curve; also: potency is read from the fitted curve at half-maximal effect; actives are rising curves; nearly all actives have a fitted effect of over 50% in size
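Compounds were scored for reversing the slow growth caused by influenza A NS1 in S. cerevisiae, measured by optical density at 600 nm. Assay medium contained 2% galactose at pH 6.0; NS1-free yeast of the same strain were the positive control.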
AMA1 RON2 block: inhibitors of Plasmodium falciparum AMA1-RON2 interaction. AlphaScreen AMA1-biotinylated RON2 peptide binding. Potency, µM (series often up to 58.2 µM), inactives show at the top dose activity change, negative = inhibition, actives largely listed as inhibitors. 360,000 compounds, 0.2% hits;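 also: potency is read from the fitted curve at half-maximal effect; 0% = vehicle wells and -100% = peptide control; nearly all actives have a fitted effect of over 45% in size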
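AMA1 (3D7) with his tag at 25 nM final met compounds first, then biotinylated RON2 peptide at 25 nM; detection used donor plus acceptor beads, 10 µg/mL apiece, read by AlphaScreen after 30 min at room temperature.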
TbPYK inhibitor: blocks Trypanosoma brucei pyruvate kinase; Q57TT1; TbPYK enzyme, Kinase-Glo Plus ATP luminescence, 45 min; Potency, µM (top dose mostly 76.8 µM), for inactives: top-dose activity, negative = inhibition, most hits filed as inhibitors; 410,000 compounds, 0.12% hits; AID 624173; also: potency is read from the fitted curve at half-maximal effect; % is scaled to controls: 0 for no effect and ±100 for the full control effect; nearly all actives have a fitted effect of over 50% in size
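Screened from lowest to highest concentration, compounds were pinned into TbPYK/substrate mixtures, and ADP (130 uM final) was added. Plates sat at room temperature for 45 min prior to Kinase-Glo Plus detection by luminescence.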
NS1 inh valid: validation of influenza NS1 protein function inhibitors; shares compounds with NS1 inh; influenza NS1 function cell assay, 15-point titration; activity change, negative = inhibition, % at 32.9 µM; 1,400 tested, under 10 active; calls by dose curve; also: 0% is about no effect
PR8 titer: influenza NS1 inhibitors: inhibition of influenza A/PR/8/34 replication; shares compounds with NS1 inh; MDCK infected influenza A/PR/8/34, virus titer TCID50; active compounds read low; virus titer (log TCID50), log10 TCID50 at 5 µM; 95 compounds, 30% hits; call rule not given here
* hit, by the source's call; ? = inconclusive; . = no result shown; [ ] = another dose, or the depositor's remark. Unless noted, calls follow the shape of the dose curve; as a rule, active = well fitted curve in the direction sought with a large enough effect; inconclusive = small, poorly fitted or top-dose-only effect, or another doubt; inactive = no such curve, though single readings can be large; an effect the other way counts as inactive or inconclusive.

SMILES	Giardia FBPA inh	LmPK inhibitor	NS1 inh	AMA1 RON2 block	TbPYK inhibitor	NS1 inh valid	others
O=S(=O)(N/N=C/c1ccc2c(c1)OCCO2)c1ccccc1	-7%	0%	?	11%	9%	3
NCCCC[C@H](NC(=O)CNC(=O)[C@@H]1CCCN1C(=O)[C@H](Cc1ccc(O)cc1)NC(=O)CN)C(=O)N[C@@H](Cc1ccccc1)C(=O)O	5%	.	.	.	.	.
Cc1ccccc1Nc1nc(N)nc(CSCC(=O)Nc2cccc(Br)c2)n1	4%	9%	?	0%	-14%	-11
CC12CCC(C(=O)N(CSC(=S)N/N=C\c3ccccc3Cl)C1=O)C2(C)C (stereo unspecified)	20%	0%	10µM*	33%	-6%	?	PR8 titer=6.5*
S=c1[nH]nc(Cc2n[nH]c(=S)n2-c2ccccc2)n1-c1ccccc1	-18%	-1%	12%	85%	?	.
CN(C)c1ccc(C2C=C(c3ccccc3)Nc3nnnn32)cc1 (stereo unspecified)	.	.	.	.	-12%	.
COc1cc(/C=N/NC(=S)N/N=C/c2cc(OC)c(OC)c(OC)c2)cc(OC)c1OC	7%	0%	11µM*	10%	11%	18
O=C(COC(=O)c1cccc2ccccc12)Nc1ncc(C(F)(F)F)cc1Cl	1%	18%	4.5µM*	4%	5%	8
COCCN1CCc2[nH]c(=S)[nH]c(=O)c2C1	?	-1%	-5%	19%	-6%	.
O=C(CCSc1ccc(Cl)cc1)NC1CCCCC1	4%	-1%	?	-20%	1%	-1
CN(CC(=O)NC1CCCCC1)S(=O)(=O)c1ccc(Cl)cc1	15%	9%	?	6%	1%	-2
COc1cc(/C=N/n2nnnc2N)ccc1OCc1c(C)no[n+]1[O-]	2%	-2%	10%	0%	-6%	.
S=C1c2ccccc2CN1c1ccccc1	-2%	0%	?	0%[2.32 µM]	-6%	1
COc1cc(C(=O)Nc2cc3c(cc2C)n(C)c(=O)c(=O)n3C)cc(OC)c1OC	.	.	.	.	-2%	.
Cn1cnnc1SCC(C)(C)NS(=O)(=O)c1ccc(Cl)cc1	1%	-1%	?	32%	5%	-7
CN(Cc1ccc(C(C)(C)C)cc1)c1cccc2ccccc12	.	.	.	.	0%	.
Cc1cc(C)cc(NS(=O)(=O)c2ccc(NC(=S)NC(=O)c3cccs3)cc2)c1	-1%	0%	13µM*	37%	-14%	-33
Cc1ccc(C(=O)N/C(=C/c2ccco2)C(=O)N2CCCCCC2)cc1	-15%	0%	?	2%	6%	-4
Cc1ccc(-n2c3c(cc(C(=O)NCc4ccco4)c2=O)C(=O)CC(C)(C)C3)cc1	1%	2%	1.1µM*	-19%	-1%	-8
C[C@H](NC(=O)c1nc[nH]c1C(=O)N[C@@H](Cc1ccccc1)C(=O)OC(C)(C)C)C(=O)OCc1ccccc1	-18%	0%	11µM*	113%	-7%	9
CN(/N=C\c1ccc(O)c(O)c1)c1nc(-c2ccccc2)cc(-c2ccccc2)n1	?	0%	8.9µM*	2%[2.32 µM]	-13%	?
N[C@@H](Cc1ncccn1)C(=O)O	.	.	-2%	.	.	.
CCCCc1n[nH]c2c1/C(=N/O)CC(c1ccccc1)C2 (stereo unspecified)	1%	0%	?	2%	-10%	8
